# The source made the active and inactive calls.
# Key:
# Albumin (Bos taurus) = Albumin (Bos taurus) (UniProt P02769); experiment: compounds binding labelled BSA control protein – biochemical, small-molecule microarray, Alexa647 label, 635/667 nm fluorescence, artefact control for SMM control protein annotation, profiling panel (AID 1118); settings: BSA-A647 binding, fluorescence 635 nm, higher = more signal;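 further: score merges 667 nm emission intensity and signal-to-noise per printed compound spot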
# Chain of Albumin (Bos taurus) (P02769 whole entry, looked up): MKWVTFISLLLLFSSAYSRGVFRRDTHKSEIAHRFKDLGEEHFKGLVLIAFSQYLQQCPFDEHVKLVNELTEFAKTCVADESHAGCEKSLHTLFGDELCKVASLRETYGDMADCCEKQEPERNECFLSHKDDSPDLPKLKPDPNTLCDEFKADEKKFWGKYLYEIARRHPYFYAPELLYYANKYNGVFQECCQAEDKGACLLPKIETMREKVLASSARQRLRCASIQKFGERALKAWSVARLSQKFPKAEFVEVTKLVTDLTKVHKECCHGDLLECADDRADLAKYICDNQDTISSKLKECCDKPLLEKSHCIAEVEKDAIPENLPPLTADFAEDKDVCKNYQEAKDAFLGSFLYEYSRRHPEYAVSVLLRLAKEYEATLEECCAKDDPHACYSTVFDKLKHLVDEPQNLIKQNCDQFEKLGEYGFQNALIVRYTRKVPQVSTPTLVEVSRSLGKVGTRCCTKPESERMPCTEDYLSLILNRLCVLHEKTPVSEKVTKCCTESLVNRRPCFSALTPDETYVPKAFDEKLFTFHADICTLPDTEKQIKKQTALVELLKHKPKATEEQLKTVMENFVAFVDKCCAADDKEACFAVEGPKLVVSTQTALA
# [1] = probe aXIP binding to arrayed compounds – biochemical, NeuroSMM set, 635/667 nm fluorescence, primary screen (AID 1119); settings: small-molecule microarray, higher = more signal, called active from +8 up or from −8 down;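 further: probe is the protein aXip251-270 applied at 1 µg/mL to compound-printed slides; binding of probe to printed compounds measured as 667 nm fluorescence plus signal to noise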
# [2] = probe aNOTCH3 binding on compound microarray – biochemical, small-molecule microarray, 635/667 nm fluorescence, primary screen (AID 1120); settings: higher = more signal;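 further: probe is a biotin-tagged antibody raised against NOTCH3 rather than NOTCH3 protein; score merges spot fluorescence near 667 nm with spot signal to noise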
# [3] = probe aNOTCH2 binding on compound microarray – biochemical, small-molecule microarray, 635/667 nm fluorescence, primary screen (AID 1121); settings: higher = more signal;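 further: score merges feature fluorescence read at 667 nm with its signal to noise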
# [4] = biological target: Carbonic anhydrase 2 (Homo sapiens) (UniProt P00918); experiment: compounds binding carbonic anhydrase 2 – biochemical, small-molecule microarray, Alexa647-labelled CAII, profiling panel (AID 1122); settings: CAII-A647 binding fluorescence, higher = more signal
# [5] = COS7 lysate on small-molecule microarray, probe aHis, 635 nm (AID 1123); settings: COS7 cell lysate, fluorescence, higher = more signal;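 further: z-score combines 667nm fluorescence intensity with signal-to-noise per printed compound spot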
# [6] = probe aLAP1 signal on lysate-treated microarray – cell lysate, small-molecule microarray, COS7 lysate, primary screen (AID 1124); settings: probe aLAP1, fluorescence, higher = more signal;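 further: lysate comes from COS7 cells expressing LAP1 and is applied at 0.3 µg/mL; score merges spot fluorescence near 667 nm with signal-to-noise over triplicate slides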
# Sam68 (KHDRBS1) = experiment: compounds binding KHDRBS1 protein – biochemical, small-molecule microarray, 635 nm fluorescence, primary screen (AID 1125); settings: higher = more signal;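 further: score merges 667 nm channel intensity with signal to noise over triplicate slides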
# [7] = system: Chordin-like protein 2 (CHRDL2); experiment: compounds binding chordin-like 2 – biochemical, small-molecule microarray, 635 nm fluorescence, primary screen (AID 1126); settings: fluorescence 635 nm, higher = more signal;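 further: printed compound slides probed with Chrdl2 protein at 4 µg/mL for 1 h at 4 C; score merges 667 nm emission intensity with signal to noise over three replicate slides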
# [8] = biological target: Concanavalin-A (Canavalia ensiformis) (UniProt P02866); experiment: compounds binding concanavalin A lectin – biochemical, small-molecule microarray, Alexa647 label, 635 nm, artefact control for SMM control protein annotation, primary screen (AID 1127); settings: ConA-A647 binding fluorescence, higher = more signal;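 further: z combines 667 nm emission intensity with signal-to-noise across three replicate slides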
# Chain of Concanavalin-A (Canavalia ensiformis) (P02866 whole entry, looked up): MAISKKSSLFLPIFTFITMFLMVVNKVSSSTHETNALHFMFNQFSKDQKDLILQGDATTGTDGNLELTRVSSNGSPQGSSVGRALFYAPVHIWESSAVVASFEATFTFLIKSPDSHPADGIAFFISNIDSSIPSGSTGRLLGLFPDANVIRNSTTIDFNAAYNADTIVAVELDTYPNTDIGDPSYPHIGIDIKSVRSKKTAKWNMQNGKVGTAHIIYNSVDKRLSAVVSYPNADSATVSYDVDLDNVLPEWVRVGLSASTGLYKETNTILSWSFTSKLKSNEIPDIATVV
# [9] = compounds binding Alexa647 anti-His antibody – biochemical, small-molecule microarray, 635 nm fluorescence, artefact control for SMM control protein annotation, primary screen (AID 1128); settings: higher = more signal;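 further: score merges feature fluorescence with signal-to-noise for each printed compound spot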
# [10] = system: Human papillomavirus type 1a E7 protein (residues 1-88); experiment: HPV1a E7 small-molecule binders, primary screen, biochemical, small-molecule microarray, residues 1-88, 635 nm (AID 1129); settings: small-molecule microarray binding, fluorescence 635 nm; higher = more signal
# [11] = biological target: Focal adhesion kinase 1 (Homo sapiens) (UniProt Q05397); experiment: PTK2 protein binding on printed compound slides – biochemical, small-molecule microarray, 635/667 nm fluorescence, BSA, DTT, primary screen (AID 1130); settings: 635 nm fluorescence, higher = more signal;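 further: composite of spot emission at 667 nm and signal to noise over triplicate slides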
# Chain of Focal adhesion kinase 1 (Homo sapiens) (Q05397 whole entry, looked up): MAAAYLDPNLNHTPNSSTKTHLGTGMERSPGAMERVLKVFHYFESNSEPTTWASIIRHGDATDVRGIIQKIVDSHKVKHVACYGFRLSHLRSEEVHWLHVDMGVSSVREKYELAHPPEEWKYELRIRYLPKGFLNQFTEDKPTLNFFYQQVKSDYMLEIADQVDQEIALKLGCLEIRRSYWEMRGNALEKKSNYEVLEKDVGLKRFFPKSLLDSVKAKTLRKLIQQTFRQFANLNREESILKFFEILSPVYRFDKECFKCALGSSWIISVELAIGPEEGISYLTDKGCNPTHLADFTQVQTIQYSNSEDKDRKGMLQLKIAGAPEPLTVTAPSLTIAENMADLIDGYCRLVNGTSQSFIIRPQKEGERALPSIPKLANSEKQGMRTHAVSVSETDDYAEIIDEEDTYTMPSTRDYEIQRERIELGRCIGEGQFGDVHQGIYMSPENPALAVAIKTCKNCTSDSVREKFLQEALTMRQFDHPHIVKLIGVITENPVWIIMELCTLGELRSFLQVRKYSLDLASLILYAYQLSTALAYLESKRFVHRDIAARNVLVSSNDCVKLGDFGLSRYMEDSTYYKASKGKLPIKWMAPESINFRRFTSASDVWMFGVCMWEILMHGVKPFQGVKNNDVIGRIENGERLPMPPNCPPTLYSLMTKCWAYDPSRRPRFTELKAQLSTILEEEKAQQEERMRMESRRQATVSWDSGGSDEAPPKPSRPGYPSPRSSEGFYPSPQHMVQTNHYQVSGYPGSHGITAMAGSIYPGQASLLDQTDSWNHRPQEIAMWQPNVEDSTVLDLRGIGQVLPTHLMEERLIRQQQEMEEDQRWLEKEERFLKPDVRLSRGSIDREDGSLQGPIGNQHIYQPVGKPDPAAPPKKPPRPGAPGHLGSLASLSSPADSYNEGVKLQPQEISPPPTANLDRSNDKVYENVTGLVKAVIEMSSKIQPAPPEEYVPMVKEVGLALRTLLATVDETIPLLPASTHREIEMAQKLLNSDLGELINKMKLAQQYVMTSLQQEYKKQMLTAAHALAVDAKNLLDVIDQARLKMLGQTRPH
# [12] = system: Fibrinogen (Alexa647-labelled); experiment: Alexa647-fibrinogen binding to printed small molecules – biochemical, small-molecule microarray, 635/667 nm fluorescence, artefact control for SMM control-protein annotation, profiling panel (AID 1131); settings: fibrinogen-A647 binding fluorescence, higher = more signal;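 further: z-score merges 667 nm fluorescence with per-spot signal-to-noise over triplicate slides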
# [13] = biological target: Follistatin (Homo sapiens) (UniProt P19883); experiment: FST protein binding to printed compounds – biochemical, small-molecule microarray, 635/667 nm fluorescence, primary screen (AID 1132); settings: 635 nm fluorescence, higher = more signal
# Chain of Follistatin (Homo sapiens) (P19883 whole entry, looked up): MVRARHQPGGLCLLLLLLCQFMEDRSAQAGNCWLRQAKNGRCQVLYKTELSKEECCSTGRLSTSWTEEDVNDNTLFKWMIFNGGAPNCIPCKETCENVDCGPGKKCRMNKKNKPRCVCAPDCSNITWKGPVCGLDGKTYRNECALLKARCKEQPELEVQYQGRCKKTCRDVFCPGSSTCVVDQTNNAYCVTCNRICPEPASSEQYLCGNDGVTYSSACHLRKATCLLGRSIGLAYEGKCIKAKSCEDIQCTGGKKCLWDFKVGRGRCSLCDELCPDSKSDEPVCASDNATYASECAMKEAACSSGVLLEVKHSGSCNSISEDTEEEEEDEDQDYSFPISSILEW
# [14] = biological target: Fibroblast growth factor 2 (Homo sapiens) (UniProt P09038); experiment: basic fibroblast growth factor binding to printed compounds – biochemical, small-molecule microarray, 635/667 nm fluorescence, primary screen (AID 1133); settings: FGF2, fluorescence 635/667, higher = more signal
# Chain of Fibroblast growth factor 2 (Homo sapiens) (P09038 whole entry, looked up): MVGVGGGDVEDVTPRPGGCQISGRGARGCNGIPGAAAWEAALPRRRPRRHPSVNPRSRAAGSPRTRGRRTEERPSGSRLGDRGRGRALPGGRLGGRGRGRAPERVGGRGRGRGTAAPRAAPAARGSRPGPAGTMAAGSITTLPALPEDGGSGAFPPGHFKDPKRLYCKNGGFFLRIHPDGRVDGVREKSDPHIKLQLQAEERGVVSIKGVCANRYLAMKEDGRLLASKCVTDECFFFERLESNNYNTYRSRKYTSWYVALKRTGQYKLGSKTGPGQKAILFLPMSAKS
# [15] = JC-1 mitochondrial potential readout, lung cancer cells – cell-based, A549, JC-1 fluorescence, basal, 24 h, 100 nL, profiling panel (AID 1138); settings: higher = more signal;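 further: A549 lung adenocarcinoma cells under basal conditions with no added stimulus; test concentration not given here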
# Lefty1 = Lefty1 protein binding to printed compounds – biochemical, small-molecule microarray, 635/667 nm fluorescence, primary screen (AID 1139); settings: fluorescence 635/667, higher = more signal
# [16] = system: wheat germ agglutinin (Triticum aestivum), Alexa647-labelled; experiment: Alexa647-WGA lectin binding to printed small molecules – biochemical, small-molecule microarray, 635/667 nm fluorescence, artefact control for SMM control-protein annotation, profiling panel (AID 1140); settings: WGA-A647 binding, 635 nm fluorescence, higher = more signal;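 further: score merges 667 nm feature emission with signal to noise over triplicate slides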
# [17] = biological target: Luciferin 4-monooxygenase (Photinus pyralis) (UniProt P08659); experiment: inhibition of purified Photinus pyralis luciferase – biochemical, luminescence, purified enzyme, 2006 set, primary screen (AID 1141); settings: purified firefly luciferase, SteadyGlo luminescence, 30 min; higher = more signal, called active from +8 up or from −8 down;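 further: cell-free assay with purified firefly luciferase at 100 ng per well in PBS; test concentration not given here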
# Chain of Luciferin 4-monooxygenase (Photinus pyralis) (P08659 whole entry, looked up): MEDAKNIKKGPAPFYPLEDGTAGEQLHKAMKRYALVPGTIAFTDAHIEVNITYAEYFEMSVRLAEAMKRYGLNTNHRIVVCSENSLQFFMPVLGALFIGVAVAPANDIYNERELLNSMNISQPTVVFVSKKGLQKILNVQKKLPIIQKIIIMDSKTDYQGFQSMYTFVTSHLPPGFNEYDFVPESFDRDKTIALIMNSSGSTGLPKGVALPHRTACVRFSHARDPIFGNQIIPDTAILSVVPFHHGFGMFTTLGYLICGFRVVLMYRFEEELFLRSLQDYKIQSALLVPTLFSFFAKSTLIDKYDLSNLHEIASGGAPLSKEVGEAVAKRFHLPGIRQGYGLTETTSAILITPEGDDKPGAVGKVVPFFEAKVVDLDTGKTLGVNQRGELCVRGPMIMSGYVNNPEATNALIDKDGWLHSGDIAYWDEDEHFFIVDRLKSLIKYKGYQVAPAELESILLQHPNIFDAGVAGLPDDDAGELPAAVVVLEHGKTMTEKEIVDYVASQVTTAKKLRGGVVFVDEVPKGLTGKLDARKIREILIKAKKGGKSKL
SMILES,composite z-score (Albumin (Bos taurus)),composite Z-score [1],composite z-score [2],composite z-score [3],composite z-score [4],composite z-score [5],composite z-score [6],composite z-score (Sam68 (KHDRBS1)),composite z-score [7],composite z-score [8],composite z-score [9],composite z-score [10],composite z-score [11],composite z-score [12],composite z-score [13],composite z-score [14],z-score [15],composite z-score (Lefty1),composite z-score [16],z-score [17]
COCCn1c(C(=O)N(C)C)cc2c1C[C@H]1CN(C(=O)c3ccccc3)[C@@](Cc3ccc(F)cc3)(C(=O)OC)[C@@H]21,0.985,0.916 (inactive),0.073,0.197,0.859,2.02,-0.0593,0.459,0.194,0.787,2.3,1.1,0.169,0.485,0.134,-0.158,0.33,-0.0481,1.11,-0.663 (inactive)
COc1ccc([Si](C)(C)[C@@H]2[C@@H](CCO)O[C@]3(C(=O)N(Cc4cccc(N5CCCCC5=O)c4)c4ccccc43)[C@H]2C)cc1,0.532,0.6 (inactive),0.134,-0.123,0.361,1.06,0.0492,1.29,0.128,0.961,0.49,1.17,0.0366,0.825,1.01,0.885,-0.425,0.883,0.746,-0.724 (inactive)
COC(=O)[C@@]1(Cc2ccccc2)[C@H]2c3cc(C(=O)N(C)C)n(Cc4ccccc4)c3C[C@H]2CN1C(=O)c1ccccc1,0.75,0.047 (inactive),0.184,-0.0895,0.749,1.41,-0.469,-0.0506,-0.539,0.919,1.21,1.13,0.614,0.839,0.241,-0.605,0.458,-0.0169,1.04,1.66 (inactive)
CCCNC(=O)[C@@]1(C)c2ccccc2C(=O)N(Cc2cc(F)cc(C(F)(F)F)c2)[C@H]1c1ccc(CO)cc1,0.695,0.373 (inactive),-0.201,-0.0569,0.587,2.24,-0.337,-0.0127,-1.76,-0.365,0.858,-0.331,-0.527,-1.73,-0.839,-0.812,-0.394,-0.662,0.932,0.942 (inactive)
COCCOC(=O)N1C(=O)[C@@]2(c3cc(C#CCCO)ccc31)[C@H](C(=O)NC[C@H](O)c1ccccc1)[C@H]1C(=O)O[C@H](c3ccccc3)[C@H](c3ccccc3)N1[C@@H]2c1ccc(OCCO)cc1,0.536,0.192 (inactive),0.264,-0.155,0.581,1.72,0.684,1.3,0.534,1.13,0.714,1.18,1,0.951,1.28,1.24,-1.27,1.42,0.246,-1.09 (inactive)
O=C(N1CCCCC1)[C@]1(CCS(=O)(=O)c2ccccc2)N=C(c2ccc(OCCCO)cc2)O[C@@H]1c1ccccc1,0.431,1.77 (inactive),0.381,0.0161,0.639,2.08,0.165,1.27,-0.457,1.18,3.05,1.22,1.29,0.949,1.18,0.619,-0.913,0.211,1.31,-0.149 (inactive)
O=C1O[C@@H](c2ccccc2)[C@@H](c2ccccc2)N2[C@@H](c3ccc(O)cc3)[C@]3(C(=O)Nc4ccccc43)[C@@H](C(=O)N3CCCCCCC3)[C@H]12,0.875,5.98 (inactive),1.82,0.464,0.89,3.78,1.14,1.29,1.11,1.17,2.96,1.23,1.22,0.827,1.43,1.64,0.48,1.6,1.46,1.04 (inactive)
CCCCCN1CC=CC23O[C@@H]4C=CCCOC(=O)C4[C@H]2C(=O)N(CCCO)[C@@H]3C1=O (stereo not given in full),0.538,0.33 (inactive),-0.157,-0.155,0.343,-0.0684,0.0581,-0.0504,-0.277,0.121,0.199,-0.388,-0.572,-0.677,-0.182,-0.311,-0.891,-0.364,0.0083,0.126 (inactive)
COc1ccc([Si](C)(C)[C@H]2[C@H](CC(=O)N3Cc4ccccc4C[C@H]3CO)O[C@@]3(C(=O)N(Cc4cccc(I)c4)c4ccccc43)[C@@H]2C)cc1,-0.481,0.58 (inactive),-0.0947,-0.125,0.784,-0.0845,-0.361,0.418,1.54,0.891,1.67,0.0688,-0.706,0.321,1.57,2.13,-0.0488,1.64,0.539,-0.63 (inactive)
C=CCOC(=O)[C@@H]1[C@H]2C(=O)O[C@H](c3ccccc3)[C@H](c3ccccc3)N2[C@H](c2ccc(OCCOC(=O)[C@H]3C[C@H]4C(=O)N[C@@H](CCCC[N+](C)(C)C)C(=O)N4[C@H]3c3cccc(OCCO)c3)cc2)[C@@]12C(=O)Nc1ccc(I)cc12,-0.707,0.629 (inactive),-0.0647,-0.142,0.465,0.93,0.341,1.19,1.19,1.1,1.3,1.18,0.163,0.496,1.4,1.55,-0.93,1.15,0.115,-0.138 (inactive)

# From PubChem BioAssay
